# Values without a mark were called inactive.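 How the source made its calls: active means binding inhibited by at least 50%, or stimulated by at least 50%, shown as inhibition of -50% or lower; inactive means the rest.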
# Test system: Phorbol Ester
# Test: radioligand displacement at 30 receptors – biochemical, Panlabs HitProfilingScreen, selectivity assay for AVPR1a antagonist project, profiling panel (AID 743088)
# Conditions: 30 targets, at 10 µM, active compounds read high
structure (smiles),measurement,value
O=C(C1CCN(c2ccc(Cl)cn2)CC1)N(CC1CC1)c1ccc(Cl)cc1,inhibition of binding,-13%
